{
  "source": "PubChem BioAssay (NCATS)",
  "note": "Records with an inconclusive call do not appear. Unmarked numbers belong to inactive results. The call rests on the fitted dose curve; in most records, active means well fitted cell-killing curve with a large enough effect; inconclusive means small, poorly fitted or top-dose-only effect; inactive means flat fitted curve, though single readings scatter. On the % scale 0 is the no-effect control and ±100 the full control effect.",
  "data": [
    {"assay": "Cell Viability - LYMP2-010 (AID 981); further: nearly all actives have a fitted effect of over 55% in size", "conditions": "LYMP2-010 lymphoblastoid cell viability, qHTS; series mostly up to 92.2 µM; activity, negative = cytotoxicity: at the top concentration", "text": "NIH Chemical Genomics Center [NCGC]\nNIH Molecular Libraries Screening Centers Network [MLSCN]\nNational Institutes of Environmental Health Sciences [NIEHS]\nNational Toxicology Program [NTP]\nWe have developed a 1536-well cell-based assay for quantitative high throughput screening (qHTS) against a number of cell lines to determine in vitro cytotoxicity of small molecules. This particular assay uses a human lymphoblastoid cell line (LYMP2-010) purchased from Coriell Institute for Medical Research.\nNCGC Assay Protocol Summary:\nThe CellTiter-Glo luminescent cell viability assay (Promega) is a homogeneous method to measure the number of viable cells in culture. The end point readout of this assay is based on quantitation of intracellular ATP, an indicator of metabolic activity, using the luciferase reaction. Luciferase catalyzes the oxidation of beetle Luciferin to oxyluciferin and light in the presence of ATP. The luminescent signal is proportional to amount of ATP present.\nUsing the CellTiter-Glo luminescent cell viability assay, the amount of cellular ATP was measured in the lymphoblastoid cell line with complete culture medium following compound treatment for 24 hours. The assay was performed in opaque white Kalypsys 1536-well plates. In the screen, tetraoctylammonium bromide was used as positive control. Library compounds were measured for their ability to cause acute toxicity in the cell line, as reflected by a decrease in intracellular ATP levels, in a concentration-dependent manner. […] AC50 values were determined from concentration-response data modeled with the standard Hill equation.\nqHTS protocol for CellTiter Glo lymphoblastoid cellular assay\n[Step] [Parameter] [Value] [Description]\n1. Reagent; 5 uL; 2500 lymphoblastoid cells/well\n2. Time; 5 hr; 37 C incubation\n4. Controls; 23 nL; Tetraoctylammonium bromide 6.4pM to 92 uM\n5. Time; 24 hr; 37 C incubation\n6. Reagent; 5 uL; CellTiter Glo reagent\n7. Time; 30 min; Room Temperature\n8. Detection; Luminescence; Viewlux plate reader\nKeywords: cell viability, cytotoxicity, lymphoblastoid cell line, luminescence, NTPHTS, NTPHTS_NCGC, NIEHS, DSSTox, MLSMR, MLSCN, NIH Roadmap, qHTS, NCGC", "units": {"activity, negative = cytotoxicity": "%"}, "values": [
      {"smiles": "CCCCC=O", "activity, negative = cytotoxicity": -11.3},
      {"smiles": "C=C(C)C1CC=C(C)C(OC(C)=O)C1", "note": "(stereo not given)", "activity, negative = cytotoxicity": -0.0523},
      {"smiles": "O=[N+]([O-])c1c(Cl)cc(Cl)cc1Cl", "activity, negative = cytotoxicity": -8.86},
      {"smiles": "Cc1ccc2ccccc2c1[N+](=O)[O-]", "activity, negative = cytotoxicity": 1.36},
      {"smiles": "CCOc1ccccc1N", "activity, negative = cytotoxicity": -4.3},
      {"smiles": "C=CCOC(=O)CCCCCCCC", "activity, negative = cytotoxicity": 4.59},
      {"smiles": "C=C(C)C(=O)OCCCCCC", "activity, negative = cytotoxicity": -13},
      {"smiles": "NCCCCCCN", "activity, negative = cytotoxicity": -13.4},
      {"smiles": "O=[N+]([O-])c1cc(C(F)(F)F)ccc1Cl", "activity, negative = cytotoxicity": -16.8},
      {"smiles": "OC1CCCC1", "activity, negative = cytotoxicity": -2.11},
      {"smiles": "CNc1ccc([N+](=O)[O-])cc1", "activity, negative = cytotoxicity": -3.99},
      {"smiles": "Cc1ccccc1C=O", "activity, negative = cytotoxicity": -5.89},
      {"smiles": "C=CC(=O)OCCCC", "activity, negative = cytotoxicity": -11},
      {"smiles": "CC/C=C1/OC(=O)c2ccccc21", "activity, negative = cytotoxicity": -13.4},
      {"smiles": "CC1(N)CCC(C(C)(C)N)CC1", "note": "(stereo not given)", "activity, negative = cytotoxicity": -4.07},
      {"smiles": "O=C(O)c1ccccc1[N+](=O)[O-]", "activity, negative = cytotoxicity": -13.5},
      {"smiles": "CN(C)c1cccc(O)c1", "activity, negative = cytotoxicity": -7.93},
      {"smiles": "CCCCCCCCN", "activity, negative = cytotoxicity": -17},
      {"smiles": "Nc1ccccc1[N+](=O)[O-]", "activity, negative = cytotoxicity": 4.13},
      {"smiles": "CCCCC(=O)N(C)C", "activity, negative = cytotoxicity": -4.05},
      {"smiles": "CCOc1ccc(NC(C)=O)cc1N", "activity, negative = cytotoxicity": -7.36},
      {"smiles": "CCCCCCCN", "activity, negative = cytotoxicity": -8.8},
      {"smiles": "Cc1ccc(Cl)cc1N", "activity, negative = cytotoxicity": -13.1},
      {"smiles": "O=C1NC(=O)c2cc([N+](=O)[O-])ccc21", "activity, negative = cytotoxicity": -9.19},
      {"smiles": "NC(=O)c1cccc([N+](=O)[O-])c1", "activity, negative = cytotoxicity": -8.81},
      {"smiles": "CCNS(=O)(=O)c1ccc(C)cc1", "activity, negative = cytotoxicity": -5.3},
      {"smiles": "CC(O)CC(C)O", "note": "(stereo not given)", "activity, negative = cytotoxicity": 0.322},
      {"smiles": "Cc1cccc2ccccc12", "activity, negative = cytotoxicity": -13.2},
      {"smiles": "O=C1OC(=O)c2c(Cl)c(Cl)c(Cl)c(Cl)c21", "activity, negative = cytotoxicity": -16.9},
      {"smiles": "CC(O)COC(C)(C)C", "note": "(stereo not given)", "activity, negative = cytotoxicity": -13.4},
      {"smiles": "CC/C=C/C#N", "activity, negative = cytotoxicity": -10.4},
      {"smiles": "CCC(C)=O", "activity, negative = cytotoxicity": -3.05},
      {"smiles": "NC(=O)CCCCC(N)=O", "activity, negative = cytotoxicity": 5.42},
      {"smiles": "Nc1cc(S(=O)(=O)O)ccc1O", "activity, negative = cytotoxicity": -11.3},
      {"smiles": "CCCCC(CC)CNCC(CC)CCCC", "note": "(stereo not given)", "activity, negative = cytotoxicity": -5.46},
      {"smiles": "CC(C)N=C=NC(C)C", "activity, negative = cytotoxicity": 0.892},
      {"smiles": "c1ccc(Oc2ccccc2)cc1", "activity, negative = cytotoxicity": -2.97},
      {"smiles": "Clc1ccccn1", "activity, negative = cytotoxicity": -9.92},
      {"smiles": "CCCCCCC(=O)O", "activity, negative = cytotoxicity": -3.15},
      {"smiles": "CC(=O)Nc1ccc(N)cc1", "activity, negative = cytotoxicity": -12.9}
    ]}
  ]
}
